From PubChem BioAssay
Calls of active or inactive are those of the source.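 Rule for the calls: active = growth inhibition above 50% at the single 2 µM test dose, taken to imply half-maximal potency below 2 µM; inactive = the rest.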

Test: antimalarial activity against Dd2 strain (AID 2302);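 note: 0% = DMSO untreated growth and 100% = chloroquine plus artemisinin killed control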
Conditions: P. falciparum Dd2 in RBCs, LDH growth readout, 72 h; at 2 µM; active compounds read high
In the case of `NCCCNc1ccc(-c2ccc(NC(=O)Nc3cc(C(F)(F)F)ccc3F)cc2)cn1`, the growth inhibition is reported as 66% (active).
For `O=C(NCCN1CCC(c2ncc(-c3ccccc3)o2)CC1)c1ccc(NC(=O)c2ccc(Cl)cc2)cc1`, the growth inhibition was 80% (active).
In the case of `O=C(c1cc(C(=O)Nc2ccccc2F)c(=O)n(-c2ccccc2F)c1)c1cc(Cl)ccc1O`, the growth inhibition is reported as 80% (active).
In the case of `CCN1CCC(N(Cc2ccc(-c3ccc(C(F)(F)F)cc3)cc2)C(=O)Cn2c(CCc3cccc(F)c3F)cc(=O)c3c2CCC3)CC1`, the growth inhibition is reported as 85% (active).
For `Cc1ccc(NC(=O)c2ccc(N3CCC(c4ccccc4C)CC3)nc2)cc1`, the growth inhibition was 72% (active).
In the case of `Cc1ccc2[nH]c3c(c2c1)CC(C(=O)NCCC(C)C)NC31CCN(Cc2ccccc2)CC1` (centres undefined), the growth inhibition is reported as 50% (active).
For `CCc1cc2c3c(N)nc(N)nc3ccc2n1CC`, the growth inhibition was -2% (inactive).
With `CN(C)CCOc1cc(NC(=O)Nc2ccc(-c3ccccc3)cc2Cl)ccc1I` the growth inhibition was 93% (active).
With `CN1CCCC1CCOc1ccc2c(c1)N(C(=O)Nc1cc(Br)cc(C(F)(F)F)c1)CC2` (centres undefined) the growth inhibition was 97% (active).
With `CN1CCN(c2ccnc3cc4ccccc4cc23)CC1` the growth inhibition was 49% (inactive).
In the case of `CC(=Nc1ccc(Cl)c(Cl)c1)N(C)C`, the growth inhibition is reported as 0% (inactive).
In the case of `CN1CCCc2cc(NC(=O)C=Cc3ccc(-c4ccc(F)cc4F)o3)ccc2C1`, the growth inhibition is reported as 27% (inactive).
For `Cn1cncc1CCN(Cc1ccc(-c2ccc(C(F)(F)F)cc2)cc1)C(=O)Cn1c(SCc2cccc(F)c2F)cc(=O)c2ccccc21`, the growth inhibition was 90% (active).
For `Cc1cc(NC(=O)Nc2ccc(N(C)C)cc2)c2cc(Cl)ccc2n1`, the growth inhibition was 50% (active).
